Measurements as given in article PMC11006913.
Residue numbers refer to the chain shown, from its start.

Key:
Test in all cases: PBM; 200 nM protein, PBS
Details in all cases: dsDNA, one strand shown
SIX6 [1] = target: T1, SIX6 (Homo sapiens, UniProt O95475 114-200, L167I)
T1 sequence: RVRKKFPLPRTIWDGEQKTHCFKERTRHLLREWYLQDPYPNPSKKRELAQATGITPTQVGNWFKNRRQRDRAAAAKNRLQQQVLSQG

SIX6 [2] = target: T2, SIX6 (Homo sapiens, UniProt O95475 114-200, L143V)
T2 sequence: T1 sequence with L30V, I54L

SIX6 [3] = target: T3, SIX6 (Homo sapiens, UniProt O95475 114-200, H141N)
T3 sequence: T1 sequence with H28N, I54L

SIX6 [4] = target: T4, SIX6 (Homo sapiens, UniProt O95475 114-200, T165P)
T4 sequence: T1 sequence with T52P, I54L

SIX6 [5] = target: T5, SIX6 (Homo sapiens, UniProt O95475 114-200, L167M)
T5 sequence: T1 sequence with I54M

SIX6 [6] = target: T6, SIX6 (Homo sapiens, UniProt O95475 114-200, L143M)
T6 sequence: T1 sequence with L30M, I54L

SIX6 [7] = target: T7, SIX6 (Homo sapiens, UniProt O95475 114-200, L143I)
T7 sequence: T1 sequence with L30I, I54L

SIX6 [8] = target: T8, SIX6 (Homo sapiens, UniProt O95475 114-200, T165G)
T8 sequence: T1 sequence with T52G, I54L

SIX6 [9] = target: T9, SIX6 (Homo sapiens, UniProt O95475 114-200, T139Q)
T9 sequence: T1 sequence with T26Q, I54L

SIX6 [10] = target: T10, SIX6 (Homo sapiens, UniProt O95475 114-200, T165A)
T10 sequence: T1 sequence with T52A, I54L

SIX6 [11] = target: T11, SIX6 (Homo sapiens, UniProt O95475 114-200, L167V)
T11 sequence: T1 sequence with I54V

SIX6 [12] = target: T12, SIX6 (Homo sapiens, UniProt O95475 114-200)
T12 sequence: T1 sequence with I54L

SIX6 [13] = target: T13, SIX6 (Homo sapiens, UniProt O95475 114-200, T165I)
T13 sequence: T1 sequence with T52I, I54L

NKX3-2 [14] = target: NKX3-2 (Homo sapiens, UniProt P78367 192-278, P234S)
NKX3-2 (Homo sapiens, UniProt P78367 192-278, P234S), sequence (P78367 192-278 P234S): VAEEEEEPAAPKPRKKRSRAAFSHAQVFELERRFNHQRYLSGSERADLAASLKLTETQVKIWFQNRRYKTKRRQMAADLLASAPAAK

NKX3-2 [15] = target: NKX3-2 (Homo sapiens, UniProt P78367 192-278)
NKX3-2 (Homo sapiens, UniProt P78367 192-278), sequence (P78367 192-278): as the sequence (P78367 192-278 P234S) above, with S43P counted along it

Sequence | binding signal (SIX6 [1]) | binding signal (SIX6 [2]) | binding signal (SIX6 [3]) | binding signal (SIX6 [4]) | binding signal (SIX6 [5]) | binding signal (SIX6 [6]) | binding signal (SIX6 [7]) | binding signal (SIX6 [8]) | binding signal (SIX6 [9]) | binding signal (SIX6 [10]) | binding signal (SIX6 [11]) | binding signal (SIX6 [12]) | binding signal (SIX6 [13]) | binding signal (NKX3-2 [14]) | binding signal (NKX3-2 [15])
AGCGGTGG | 8.97 upbm affinity estimate (log intensity, higher = more binding, comparable within an allelic series) | 8.89 upbm affinity estimate (log intensity, higher = more binding, comparable within an allelic series) | 8.96 upbm affinity estimate (log intensity, higher = more binding, comparable within an allelic series) | 8.97 upbm affinity estimate (log intensity, higher = more binding, comparable within an allelic series) | 8.93 upbm affinity estimate (log intensity, higher = more binding, comparable within an allelic series) | 9.05 upbm affinity estimate (log intensity, higher = more binding, comparable within an allelic series) | 9 upbm affinity estimate (log intensity, higher = more binding, comparable within an allelic series) | 8.94 upbm affinity estimate (log intensity, higher = more binding, comparable within an allelic series) | 9.04 upbm affinity estimate (log intensity, higher = more binding, comparable within an allelic series) | 8.98 upbm affinity estimate (log intensity, higher = more binding, comparable within an allelic series) | 8.84 upbm affinity estimate (log intensity, higher = more binding, comparable within an allelic series) | 9.06 upbm affinity estimate (log intensity, higher = more binding, comparable within an allelic series) | 8.95 upbm affinity estimate (log intensity, higher = more binding, comparable within an allelic series) |  | 
GGTGATAC | 11.3 upbm affinity estimate (log intensity, higher = more binding, comparable within an allelic series) | 10.3 upbm affinity estimate (log intensity, higher = more binding, comparable within an allelic series) | 11.3 upbm affinity estimate (log intensity, higher = more binding, comparable within an allelic series) | 9.52 upbm affinity estimate (log intensity, higher = more binding, comparable within an allelic series) | 10.6 upbm affinity estimate (log intensity, higher = more binding, comparable within an allelic series) | 11 upbm affinity estimate (log intensity, higher = more binding, comparable within an allelic series) | 10.4 upbm affinity estimate (log intensity, higher = more binding, comparable within an allelic series) | 11.3 upbm affinity estimate (log intensity, higher = more binding, comparable within an allelic series) | 11.4 upbm affinity estimate (log intensity, higher = more binding, comparable within an allelic series) | 11.3 upbm affinity estimate (log intensity, higher = more binding, comparable within an allelic series) | 11 upbm affinity estimate (log intensity, higher = more binding, comparable within an allelic series) | 11 upbm affinity estimate (log intensity, higher = more binding, comparable within an allelic series) | 11 upbm affinity estimate (log intensity, higher = more binding, comparable within an allelic series) |  | 
CTGGCGCC | 8.88 upbm affinity estimate (log intensity, higher = more binding, comparable within an allelic series) | 8.96 upbm affinity estimate (log intensity, higher = more binding, comparable within an allelic series) | 8.82 upbm affinity estimate (log intensity, higher = more binding, comparable within an allelic series) | 9.1 upbm affinity estimate (log intensity, higher = more binding, comparable within an allelic series) | 8.85 upbm affinity estimate (log intensity, higher = more binding, comparable within an allelic series) | 8.93 upbm affinity estimate (log intensity, higher = more binding, comparable within an allelic series) | 8.9 upbm affinity estimate (log intensity, higher = more binding, comparable within an allelic series) | 8.9 upbm affinity estimate (log intensity, higher = more binding, comparable within an allelic series) | 8.85 upbm affinity estimate (log intensity, higher = more binding, comparable within an allelic series) | 8.87 upbm affinity estimate (log intensity, higher = more binding, comparable within an allelic series) | 8.8 upbm affinity estimate (log intensity, higher = more binding, comparable within an allelic series) | 8.82 upbm affinity estimate (log intensity, higher = more binding, comparable within an allelic series) | 8.87 upbm affinity estimate (log intensity, higher = more binding, comparable within an allelic series) | 10.6 upbm affinity estimate (log intensity, higher = more binding, comparable within an allelic series) | 10.5 upbm affinity estimate (log intensity, higher = more binding, comparable within an allelic series)
ATATACAC | 10.9 upbm affinity estimate (log intensity, higher = more binding, comparable within an allelic series) | 10.4 upbm affinity estimate (log intensity, higher = more binding, comparable within an allelic series) | 10.9 upbm affinity estimate (log intensity, higher = more binding, comparable within an allelic series) | 10.1 upbm affinity estimate (log intensity, higher = more binding, comparable within an allelic series) | 10.8 upbm affinity estimate (log intensity, higher = more binding, comparable within an allelic series) | 10.9 upbm affinity estimate (log intensity, higher = more binding, comparable within an allelic series) | 10.4 upbm affinity estimate (log intensity, higher = more binding, comparable within an allelic series) | 11.1 upbm affinity estimate (log intensity, higher = more binding, comparable within an allelic series) | 11 upbm affinity estimate (log intensity, higher = more binding, comparable within an allelic series) | 10.9 upbm affinity estimate (log intensity, higher = more binding, comparable within an allelic series) | 10.7 upbm affinity estimate (log intensity, higher = more binding, comparable within an allelic series) | 10.9 upbm affinity estimate (log intensity, higher = more binding, comparable within an allelic series) | 10.9 upbm affinity estimate (log intensity, higher = more binding, comparable within an allelic series) |  | 
CGGTATCA | 11.3 upbm affinity estimate (log intensity, higher = more binding, comparable within an allelic series) | 10.3 upbm affinity estimate (log intensity, higher = more binding, comparable within an allelic series) | 11.3 upbm affinity estimate (log intensity, higher = more binding, comparable within an allelic series) | 9.64 upbm affinity estimate (log intensity, higher = more binding, comparable within an allelic series) | 10.6 upbm affinity estimate (log intensity, higher = more binding, comparable within an allelic series) | 11 upbm affinity estimate (log intensity, higher = more binding, comparable within an allelic series) | 10.4 upbm affinity estimate (log intensity, higher = more binding, comparable within an allelic series) | 11.5 upbm affinity estimate (log intensity, higher = more binding, comparable within an allelic series) | 11.4 upbm affinity estimate (log intensity, higher = more binding, comparable within an allelic series) | 11.3 upbm affinity estimate (log intensity, higher = more binding, comparable within an allelic series) | 11 upbm affinity estimate (log intensity, higher = more binding, comparable within an allelic series) | 11.1 upbm affinity estimate (log intensity, higher = more binding, comparable within an allelic series) | 11 upbm affinity estimate (log intensity, higher = more binding, comparable within an allelic series) |  | 
CGTGATAC | 11.2 upbm affinity estimate (log intensity, higher = more binding, comparable within an allelic series) | 10.3 upbm affinity estimate (log intensity, higher = more binding, comparable within an allelic series) | 11.3 upbm affinity estimate (log intensity, higher = more binding, comparable within an allelic series) | 9.72 upbm affinity estimate (log intensity, higher = more binding, comparable within an allelic series) | 10.6 upbm affinity estimate (log intensity, higher = more binding, comparable within an allelic series) | 11.1 upbm affinity estimate (log intensity, higher = more binding, comparable within an allelic series) | 10.4 upbm affinity estimate (log intensity, higher = more binding, comparable within an allelic series) | 11.3 upbm affinity estimate (log intensity, higher = more binding, comparable within an allelic series) | 11.3 upbm affinity estimate (log intensity, higher = more binding, comparable within an allelic series) | 11.2 upbm affinity estimate (log intensity, higher = more binding, comparable within an allelic series) | 10.9 upbm affinity estimate (log intensity, higher = more binding, comparable within an allelic series) | 11 upbm affinity estimate (log intensity, higher = more binding, comparable within an allelic series) | 11 upbm affinity estimate (log intensity, higher = more binding, comparable within an allelic series) |  | 
